# Laboratory results: the supplement of paper PMC6897291
# Columns and labels:
# U-2932 [1] = assay: growth inhibition by drug alone (1 - RLU/untreated control) (fraction); higher = stronger inhibition; conditions: 177Lu-lilotomab satetraxetan 0 ug/ml
# Outline: (§1)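 Compound doses on the pre-printed Selleck Cambridge Cancer Compound library plates were 10/100 nM for RIVA cells and 10/1,000 nM for U-2932 cells, seeded at 3,000 cells/well. Before seeding, cells were washed after 18 h with or without a radiolabelled anti-CD37 antibody conjugate (~600 MBq/mg; 0.5 µg/ml RIVA, 1 µg/ml U-2932). Growth inhibition was derived from RealTime-Glo luminescence relative to untreated no-drug control wells. Readings were taken daily starting on day 3, each after 1 h at 37°C, and each well's RLU was divided by the mean of 48 such wells per plate and subtracted from 1.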
# RIVA [2] = assay: as above; conditions: 177Lu-lilotomab satetraxetan 0 ug/ml
# Outline: as §1
# U-2932 [3] = assay: growth inhibition by drug plus 177Lu-lilotomab satetraxetan (1 - RLU/untreated control) (fraction); higher = stronger inhibition; conditions: 177Lu-lilotomab satetraxetan 1 ug/ml
# Outline: as §1
# RIVA [4] = assay: as above; conditions: 177Lu-lilotomab satetraxetan 0.5 ug/ml
# Outline: as §1
smiles,measurement,setting,value
O=c1cc(-c2cccc3c2Sc2ccccc2S3)oc(N2CCOCC2)c1,growth inhibition by drug alone,"U-2932 [1]; 10 nM, time (day): 3",-0.0795
same,growth inhibition by drug alone,"U-2932 [1]; 10 nM, time (day): 4",-0.0657
same,growth inhibition by drug alone,"U-2932 [1]; 10 nM, time (day): 5",-0.0216
same,growth inhibition by drug alone,"U-2932 [1]; 10 nM, time (day): 6",0.0484
same,growth inhibition by drug alone,"U-2932 [1]; 1000 nM, time (day): 3",-0.0815
same,growth inhibition by drug alone,"U-2932 [1]; 1000 nM, time (day): 4",-0.0342
same,growth inhibition by drug alone,"U-2932 [1]; 1000 nM, time (day): 5",-0.0721
same,growth inhibition by drug alone,"U-2932 [1]; 1000 nM, time (day): 6",-0.125
same,growth inhibition by drug alone,"RIVA [2]; 10 nM, time (day): 3",-0.212
same,growth inhibition by drug alone,"RIVA [2]; 10 nM, time (day): 4",-0.223
same,growth inhibition by drug alone,"RIVA [2]; 10 nM, time (day): 5",-0.243
same,growth inhibition by drug alone,"RIVA [2]; 10 nM, time (day): 6",-0.318
same,growth inhibition by drug alone,"RIVA [2]; 100 nM, time (day): 3",-0.0838
same,growth inhibition by drug alone,"RIVA [2]; 100 nM, time (day): 4",-0.0652
same,growth inhibition by drug alone,"RIVA [2]; 100 nM, time (day): 5",-0.119
same,growth inhibition by drug alone,"RIVA [2]; 100 nM, time (day): 6",-0.19
same,growth inhibition by drug plus 177Lu-lilotomab satetraxetan,"U-2932 [3]; 10 nM, time (day): 3",-0.0246
same,growth inhibition by drug plus 177Lu-lilotomab satetraxetan,"U-2932 [3]; 10 nM, time (day): 4",-0.00365
same,growth inhibition by drug plus 177Lu-lilotomab satetraxetan,"U-2932 [3]; 10 nM, time (day): 5",0.0233
same,growth inhibition by drug plus 177Lu-lilotomab satetraxetan,"U-2932 [3]; 10 nM, time (day): 6",0.166
same,growth inhibition by drug plus 177Lu-lilotomab satetraxetan,"U-2932 [3]; 1000 nM, time (day): 3",-0.108
same,growth inhibition by drug plus 177Lu-lilotomab satetraxetan,"U-2932 [3]; 1000 nM, time (day): 4",-0.0389
same,growth inhibition by drug plus 177Lu-lilotomab satetraxetan,"U-2932 [3]; 1000 nM, time (day): 5",-0.0219
same,growth inhibition by drug plus 177Lu-lilotomab satetraxetan,"U-2932 [3]; 1000 nM, time (day): 6",0.0537
same,growth inhibition by drug plus 177Lu-lilotomab satetraxetan,"RIVA [4]; 10 nM, time (day): 3",0.36
same,growth inhibition by drug plus 177Lu-lilotomab satetraxetan,"RIVA [4]; 10 nM, time (day): 4",0.504
same,growth inhibition by drug plus 177Lu-lilotomab satetraxetan,"RIVA [4]; 10 nM, time (day): 5",0.522
same,growth inhibition by drug plus 177Lu-lilotomab satetraxetan,"RIVA [4]; 10 nM, time (day): 6",0.526
same,growth inhibition by drug plus 177Lu-lilotomab satetraxetan,"RIVA [4]; 100 nM, time (day): 3",0.335
same,growth inhibition by drug plus 177Lu-lilotomab satetraxetan,"RIVA [4]; 100 nM, time (day): 4",0.399
same,growth inhibition by drug plus 177Lu-lilotomab satetraxetan,"RIVA [4]; 100 nM, time (day): 5",0.405
same,growth inhibition by drug plus 177Lu-lilotomab satetraxetan,"RIVA [4]; 100 nM, time (day): 6",0.382
